High-throughput results deposited in PubChem BioAssay by National Center for Advancing Translational Sciences (NCATS).
TGFb SMAD3 inh: TGF-b pathway inhibition; HepG2 CAGA-GFP TGF-b/SMAD3 reporter, GFP fluorescence, 18 h; TGF-beta stimulated, 500 pg/mL final; Potency, µM (top dose mostly 46.1 µM), for the others: at the top dose activity, negative = inhibition, hits mostly inhibitors; hit rate 1.2% among 410,000; also: potency is read from the fitted curve at half-maximal effect; % is scaled to controls: 0 for no effect and ±100 for the full control effect; nearly all actives have a fitted effect of over 65% in size
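Inhibition of TGF-beta-driven CAGA-GFP reporter expression in HEPG2 cells is measured by cellular GFP fluorescence after 18 h stimulation with 500 pg/mL recombinant TGF-beta in 1% FBS medium at 37 degrees C.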
HepG2 tox: counter-screen for TGF-b inhibitors: cytotoxicity in HepG2 cells; HepG2 CAGA-GFP viability, ATP luminescence, 18 h; Potency, µM (highest dose often 46.1 µM), inactives show at the top dose activity change, negative = cytotoxicity, hits mostly cytotoxic; hit rate 0.76% among 410,000; AID 588856; also: potency is read from the fitted curve at half-maximal effect
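CellTiter-Glo luminescence gave cytotoxicity after 18 hours at 37 degrees C. The cells were HepG2 CAGA-GFP in 1% FBS DMEM, stimulated with 500 pg/mL TGF-beta after compound addition. %Activity was normalised to no-cell wells (complete cell-killing) and DMSO (no toxicity), and curves were fitted and classified.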
S-ASM inh: inhibitors of human secretory acid sphingomyelinase; placental ASM, HMU-PC fluorogenic substrate, 60 min; Potency, µM (doses to about 57.5 µM), for inactives: at the highest dose activity change, negative = inhibition, usual class: inhibitors; hit rate 0.006% among 340,000; also: potency is read from the fitted curve at half-maximal effect
Target sequence (P17405 47-631 limits assumed): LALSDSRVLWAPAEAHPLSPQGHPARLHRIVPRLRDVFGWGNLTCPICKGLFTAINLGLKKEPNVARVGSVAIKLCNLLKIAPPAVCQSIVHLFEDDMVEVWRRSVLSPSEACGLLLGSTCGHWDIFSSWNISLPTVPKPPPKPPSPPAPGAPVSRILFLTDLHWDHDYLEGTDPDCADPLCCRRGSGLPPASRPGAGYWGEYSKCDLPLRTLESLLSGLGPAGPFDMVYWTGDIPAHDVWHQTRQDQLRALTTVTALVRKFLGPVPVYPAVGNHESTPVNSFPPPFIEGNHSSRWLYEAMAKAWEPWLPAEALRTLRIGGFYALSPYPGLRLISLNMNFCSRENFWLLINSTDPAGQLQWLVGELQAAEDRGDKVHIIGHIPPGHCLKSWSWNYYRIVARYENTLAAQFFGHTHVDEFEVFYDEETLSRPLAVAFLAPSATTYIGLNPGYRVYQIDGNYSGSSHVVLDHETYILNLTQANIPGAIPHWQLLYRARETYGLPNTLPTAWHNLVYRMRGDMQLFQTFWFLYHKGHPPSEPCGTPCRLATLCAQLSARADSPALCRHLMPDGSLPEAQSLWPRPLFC
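Human placenta-derived ASM preincubated with compound 10 min at room temperature, then reacted with 9 uM (final) fluorogenic HMU-PC substrate for 60 min at 37 C. Stop solution raises pH to 10; fluorescence read at Ex 386/Em 447 nm.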
DT40 TDP1 no CPT: qHTS for Inhibitors of human tyrosyl-DNA phosphodiesterase 1 (TDP1): qHTS in cells in absence of CPT. DT40 Tdp1-/- hTDP1 cells, no CPT, ATP luminescence, 48 h. Potency, µM (series often up to 46.2 µM), inactives show top-dose activity change, negative = growth inhibition, usual class: inhibitors. hit rate 15% among 420,000; also: potency is read from the fitted curve at half-maximal effect; % is scaled to controls: 0 for no effect and ±100 for the full control effect; nearly all actives have a fitted effect of over 55% in size
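Camptothecin absent (DMSO only). Human TDP1-complemented DT40 knockout cells, 400 cells/well, 37 °C for minimum 48 hr; ATP measured via CellTiter-Glo, 30 min dark incubation, luminescence.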
TDP1 cell CPT: DT40-hTDP1 cell growth loss with CPT; Potency, µM (doses to about 46.2 µM), without a hit: at the top dose activity change, negative = growth inhibition, hits mostly inhibitors; chicken DT40 Tdp1-/-;hTDP1 cells + 20 nM CPT, ATP luminescence, 48 h; hit rate 12% among 420,000; also: potency is read from the fitted curve at half-maximal effect; % is scaled to controls: 0 for no effect and ±100 for the full control effect; nearly all actives have a fitted effect of over 55% in size
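Chicken DT40 Tdp1-/- cells stably complemented with human TDP1 were seeded at 400 cells/well in medium containing 20 nM camptothecin, exposed to pin-transferred compounds, and grown at 37 °C for at least 48 hr. Viability was read as ATP luminescence.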
IL1B secr inh: inhibitors of inflammasome signaling (IL-1 beta secretion). THP-1 LPS/ATP IL-1B secretion, AlphaLISA, 16 h; active compounds read low. hit rate 4.7% among 360,000. activity change, % at 57.5 µM; in the data active = activity change below about -50%; inconclusive = mostly about -30% to -49%; also: % is scaled to controls: 0 for no effect and ±100 for the full control effect
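THP-1 cells pretreated 1 hr with compounds (up to 57.5 uM final), then stimulated with LPS (250 ng/mL final) plus ATP (1.25 mM final); secreted IL-1B measured by AlphaLISA after 16 hr, decreased signal indicating inhibition.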
Starred values were filed as active, the others as inactive; u = inconclusive; x = not tested or not shown; [ ] = remark or other dose. Hits are enriched below; roughly 19% of the tested compounds scored in any of these assays. Unless noted, calls follow the shape of the dose curve; as a rule, active = well fitted curve in the direction sought with a large enough effect; inconclusive = small, poorly fitted or top-dose-only effect, or another doubt; inactive = no such curve, though single readings can be large; an effect the other way counts as inactive or inconclusive.

SMILES	TGFb SMAD3 inh	HepG2 tox	S-ASM inh	DT40 TDP1 no CPT	TDP1 cell CPT	IL1B secr inh
CC(C)(C)OC(=O)N1CCC(c2nnc(SCc3ccccc3)o2)CC1	-62%	-85%	x	x	x	x
CN(Cc1ccccc1)C(=O)c1csc([C@@H]2O[C@H](CO)[C@@H](O)[C@H]2O)n1	13%	0%	x	-3%	-25%	-12
CSc1ccc(CCNC(=O)Cn2ncc3c([nH]c4ccccc43)c2=O)cc1	-6%	-7%	4%	12%	-3%	42
N#Cc1ccc(Oc2ccc(-c3nc4ccccc4nc3-c3ccccc3)cc2)cc1C#N	0%	-15%	7%	18µM*	9.2µM*	-4
CC(C)CC(=O)Nc1ccc(C(=O)CN2CCN(c3ccc(O)cc3)CC2)cc1	-4%	-18%	-1%	-11%	-1%	23
CC(C)OC(=O)c1c(NC(=O)C2c3ccccc3Oc3ccccc32)sc2c1CCCC2	0%	5%	x	u	u	x
CCOC(=O)COc1cccc2c(=O)n(CC(=O)NCc3ccccc3)ccc12	-25%	-4%	0%	0.65µM*	1µM*	49
C=C1C(=O)O[C@@H]2[C@H]3O[C@]3(C)CCC=C(C)CC[C@@H]12	x	x	x	2.1µM*	3µM*	x
c1ccc(CCNc2c3c(nc4ncnn24)CCC3)cc1	u	-38%	-4%	u	u	-10
CC(C)c1nc(SCC(=O)Nc2ccc(N3CCOCC3)cc2)c2ccccc2n1	-1%	-9%	-3%	u	15µM*	0
CN(C)c1ccc(CC(=O)N2CCCC(c3cc(C(=O)Nc4ccc(C(C)(C)C)cc4)no3)C2)cc1 (stereo not given)	30%	-3%	x	u	u	-3
Cc1ccc2c(CC(=O)OCC(=O)N(CC(C)C)c3c(N)n(Cc4ccccc4)c(=O)[nH]c3=O)coc2c1	u	-170%	-1%	u	u	-25
CC(=O)C1C(=O)c2c(cccc2[N+](=O)[O-])C1=Nc1ccc(S(N)(=O)=O)cc1 (stereo not given)	-11%	-14%	-1%	u	18µM*	8
CC(C)(C)c1cc(CP(=O)(c2ccccc2)c2ccccc2)cc(C(C)(C)C)c1O	u	-83%	-8%	u	u	u
CN1CCCNc2nc3ccccc3nc21	-5%	3%	467%	25%	-3%	-4
CC1CC(C)CN(C(=O)c2cc3ccccc3o2)C1 (stereo not given)	-4%	0%	2%	u	5%	-14
COc1cccc(O)c1CN1CCC2(CC1)c1ccccc1[C@@H](NC(=O)c1ccsc1)[C@@H]2OC	x	x	x	u	17%[9.04 µM]	x
O=C(Cc1cccc(C(F)(F)F)c1)Nc1ccccc1N1CCCC1	-31%	-8%	-4%	u	u	52
Cc1nc2cncnc2n(Cc2ccccc2)c1=O	x	x	x	0%	-4%	x
CCCC[C@H]1CCCO[C@@](C(=O)NCc2ccccc2)(C(F)(F)F)C1	4%	-42%	x	x	x	x
C/C=C/c1ccc(OCC(=O)Nc2cc(OC)c(OC)c(OC)c2)c(OC)c1	-1%	3%	u	12µM*	13µM*	-11
Cn1nc(C(=O)Nc2cccc(S(=O)(=O)N3CCCCC3)c2)c2ccccc2c1=O	10%	-4%	-12%	u	u	-54*
CCOC(=O)c1ccc(NS(=O)(=O)c2ccc3c(c2)oc(=O)n3C)cc1	-1%	-9%	-8%	u	3.7µM*	8
Cc1ccc(-c2nc(CCNC(=O)C(=O)Nc3ccc(C)c(C)c3)cs2)cc1	-9%	-23%	x	1%	-9%	x
C=CCOC(=O)C(C#N)c1nc2ccccc2nc1N1CCN(c2ccccc2OCC)CC1 (stereo not given)	8%	-16%	-1%	-5%	1%	16
SMILES	TGFb SMAD3 inh	HepG2 tox	S-ASM inh	DT40 TDP1 no CPT	TDP1 cell CPT	IL1B secr inh
CC(C)Cc1nn2c(=O)cc(COC(=O)c3ccc4c(c3)OCO4)nc2s1	u	-17%	x	-11%	u	x
NC(=S)NN=C1c2cc(OCCN3CCOCC3)ccc2-c2ccc(OCCN3CCOCC3)cc21	u	-60%	-8%	16µM*	16µM*	-96*
COc1ccc(-c2cc(C(=O)Nc3c(C)n(C)n(-c4ccccc4)c3=O)c3ccccc3n2)cc1OC	-1%	-5%	7%	15µM*	u	3
CCOC(=O)C1(CC2CC2)CCN(S(=O)(=O)/C=C/c2ccccc2)CC1	u	0%	-2%	-16%	-28%	-17
Cc1cccc(-c2cccc(C(=O)N3CCc4c(cnc(C)c4CNC(=O)c4cncs4)C3)c2)c1	x	x	x	u	-5%[9.04 µM]	x
COc1ccc(C)cc1NC(=O)NCc1ccc(F)cc1	1%	-5%	2%	0%	-1%	14
Cc1cccc(NC(=O)c2ccc(Cn3cc(C(F)(F)F)ccc3=O)cc2)c1	u	-19%	-3%	-21%	3%	-15
Cc1ccc(NC(=O)COC(=O)c2ccc[n+]([O-])c2)c(Br)c1	-6%	-9%	-5%	18%	-10%	-8
Nc1nc2ccccc2n1C(=O)c1ccccc1	0%	-58%	-2%	18µM*	u	9
CC(=O)Nc1ccc(Sc2ccccc2C(=O)O)cn1	-5%	-3%	0%	16%	4%	13
O=C(COc1ccc([N+](=O)[O-])cc1)Nc1nc(-c2ccccn2)cs1	-3%	-12%	6%	5.8µM*	4.6µM*	67
COc1ccc(C(=O)O)cc1NCc1cccnc1	1%	4%	-1%	-6%	27%	-5
COc1cc(CNCCc2ccc(S(N)(=O)=O)cc2)ccc1OCC(=O)NC(C)(C)C	-4%	2%	5%	-5%	0%	-5
COc1ccc(NC(=O)CCCn2c(=O)c3sccc3n(Cc3ccc(C)cc3C)c2=O)cc1	-23%	5%	-7%	16µM*	21µM*	-30
COC(=O)[C@@]12CCCN1[C@H](c1ccc(-c3ccc(Cl)c(Cl)c3)c(OC)c1)[C@H]1C(=O)N(C)C(=O)[C@H]12	u	-25%	-14%	23µM*	13µM*	u
CCCS(=O)(=O)c1c(S(=O)(=O)CCC)c2c3ccccc3ccn2c1C(=O)OC	-9%	6%	-3%	26µM*	u	u
COCCNC(=O)/C(C#N)=C/C=C/c1ccccc1	-1%	3%	2%	u	-25%	-93*
